Shown are actives, neighbours in structure and some others; about 2.2% of the full set was active somewhere.
CHT block: inhibits the human high affinity choline transporter; CHT-expressing cells, membrane potential dye, choline response; hits give low values; B-score at 10 µM; actives 0.86% (n = 310,000); AID 488975;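 active means B-score over 3 SD under the library average, and starting fluorescence ratio not unusually high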;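 further: choline stimulus applied at its EC90 after an EC20 pre-addition; B-score computed on integrated fluorescence ratio after choline addition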
HIF act: HIF pathway transcriptional activation; actives 0.32% (n = 300,000); activation, % at 7.5 µM (by protocol); U2OS HRE-luciferase reporter, luminescence; normalized: DMSO 0%, desferrioxamine 100%; AID 1910;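 active means mean activation of at least 10% of the iron chelator positive control signal, with at least half of replicates also reaching 10%; inconclusive means mean and replicate majority disagree about reaching 10%; inactive means mean and most replicates under 10%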
Platelet DG rel: platelet dense granule release activity | actives 0.22% (n = 300,000) | inhibition, %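 (compounds screened at 7.5 µM in platelet-rich plasma)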 | human platelet-rich plasma, SFLLRN dense granule ATP release, luminescence;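 active means mean replicate score, as percent of positive control, at or above 50; inconclusive means mean below 50 but at least one replicate at or above 50; inactive means mean and every replicate below 50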
AI-2 QS mod: modulates the Vibrio harveyi AI-2 quorum sensing system; AID 2094; actives 0.4% (n = 300,000); activity change, % at 7.5 µM; Vibrio harveyi JMH597 AI-2 luminescence/OD600 ratio, 9 h; hits give low values; strain lacks LuxN and CqsS sensors; 0 = neutral-control median; in the data active means activity change below about -75%, passing the limit was not always enough; inconclusive means no clear call, values can overlap the other calls;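 further: luminescence divided by OD600 gain over 9 h not by final OD600 alone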
CHT PAM: allosterically activates the human high affinity choline transporter; AID 488977; actives 0.49% (n = 310,000); B-score at 10 µM; CHT-expressing cells, membrane potential dye, choline EC20; hits give high values; LV-AA mutant CHT in HEK293 cells; Q9GZV3;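 active means initial fluorescence not abnormally high and integrated response B-score, plate-corrected, over 3 SD above library mean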
VLA-4 inh: inhibition in a human VLA-4 binding assay | AID 2557 | P13612 | VLA-4 expressing cells, ligand binding flow cytometry | inhibition, % (about 7 µM as worked out from the volumes in the protocol) | actives 0.2% (n = 330,000); in the data active means inhibition above about 50%
Target sequence (P13612 whole entry, looked up): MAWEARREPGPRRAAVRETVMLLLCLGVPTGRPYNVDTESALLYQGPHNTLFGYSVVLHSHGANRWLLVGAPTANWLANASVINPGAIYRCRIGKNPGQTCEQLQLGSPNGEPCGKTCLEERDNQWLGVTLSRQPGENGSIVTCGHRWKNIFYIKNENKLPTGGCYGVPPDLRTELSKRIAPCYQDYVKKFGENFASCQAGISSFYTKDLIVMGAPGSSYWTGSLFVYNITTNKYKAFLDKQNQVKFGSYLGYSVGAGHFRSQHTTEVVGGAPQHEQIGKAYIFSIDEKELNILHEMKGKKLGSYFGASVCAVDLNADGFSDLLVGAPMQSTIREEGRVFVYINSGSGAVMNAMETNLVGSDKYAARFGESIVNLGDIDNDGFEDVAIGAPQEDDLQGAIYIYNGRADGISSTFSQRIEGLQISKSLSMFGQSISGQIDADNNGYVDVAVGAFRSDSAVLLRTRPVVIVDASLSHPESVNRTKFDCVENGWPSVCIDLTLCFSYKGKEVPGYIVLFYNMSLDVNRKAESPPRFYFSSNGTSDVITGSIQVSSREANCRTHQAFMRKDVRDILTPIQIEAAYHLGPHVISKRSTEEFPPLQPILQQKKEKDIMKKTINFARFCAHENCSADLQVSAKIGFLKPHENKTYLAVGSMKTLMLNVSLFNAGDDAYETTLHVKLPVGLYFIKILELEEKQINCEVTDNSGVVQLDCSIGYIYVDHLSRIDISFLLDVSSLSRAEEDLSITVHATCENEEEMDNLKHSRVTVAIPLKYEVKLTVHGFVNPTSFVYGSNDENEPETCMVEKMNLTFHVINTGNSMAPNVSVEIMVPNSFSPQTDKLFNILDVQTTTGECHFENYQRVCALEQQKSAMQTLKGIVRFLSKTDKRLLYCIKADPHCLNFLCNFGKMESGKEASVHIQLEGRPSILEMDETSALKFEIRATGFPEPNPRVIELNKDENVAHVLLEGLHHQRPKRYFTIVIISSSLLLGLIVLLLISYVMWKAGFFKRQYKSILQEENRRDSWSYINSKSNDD
CHT block conf: confirmation of human choline transporter CHT inhibitors | shares compounds with CHT block | AID 493221 | CHT activity remaining % of control (hits give low values), % at 10 µM | actives 70% (n = 2,400) | CHT-expressing cells, choline membrane potential dye; LV-to-AA substituted CHT, HEK293 cells;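 active means choline transporter activity left, mean of duplicates at 10 µM, below buffer-only control mean minus 3 SD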;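 further: depolarization triggered by choline at its EC90 following an EC20 pre-addition; 0% = hemicholinium-3 full block and 100% = buffer-only control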
HEK293 CHT ctr: CHT inhibitor counter-screen hit in parental HEK293 cells. shares compounds with CHT block. membrane potential dye, choline response; active = decrease or increase beyond buffer ±3SD. membrane potential ratio readout (active if shifted either direction beyond buffer ±3SD; no single direction) at 10 µM. actives 4% (n = 2,400);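 further: parental cells lack the transporter so any hit is non-specific; ratio is peak minus trough fluorescence over baseline after EC90 choline challenge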
An asterisk follows results filed as active; i = inactive; ? = inconclusive; nt = not tested or not shown.

SMILES	CHT block	HIF act	Platelet DG rel	AI-2 QS mod	CHT PAM	VLA-4 inh	CHT block conf	HEK293 CHT ctr
CC(NC(=O)c1ccc(OC2CCN(Cc3ccccn3)CC2)cc1)c1ccccc1 (stereo not drawn)	-10*	0	-4	11	i	5	-1.0%*	i
CC(C)(C)c1ccc(C(=O)CC(Sc2ccc(Cl)cc2)C(=O)O)cc1 (stereo not drawn)	-8.4*	1	5	69	i	8	6.4%*	i
CC(C)CCNc1nc(-c2ccco2)c2c(c1C#N)CCCC2	i	-1	10	17	i	5	nt	nt
Cc1nn(-c2ccccc2)c(C)c1C(=O)OCC(=O)NC(=O)NC1CCCC1	-11*	0	14	11	i	0	60%*	i
NC(=O)CCCn1c(C(=O)c2cc(Cl)c(N)c(Cl)c2)c2ccc(C(F)(F)F)cc2[n+]1[O-]	-10*	-1	-4	14	i	-2	-1.6%*	i
CCN(CC)CCCN(C(=O)c1ccc(OC)cc1)c1nc(-c2ccc(OC)cc2)cs1	-5.4*	-19	1	-2	i	3	44%*	i
CCc1cc(C(=O)Cc2ccc(F)cc2)c(O)cc1O	-5.6*	0	-5	24	i	-5	43%*	i
CSCCC(NC(=O)c1ccccc1)C(=O)NCCc1ccc2c(c1)OCCO2 (stereo not drawn)	nt	nt	nt	nt	nt	-8	nt	nt
Cc1cccc(NC(=O)/C(C#N)=C\c2ccc(C(=O)O)cc2)c1	-6.6*	0	0	45	i	3	i	i
CNc1oc(Cc2cccc3ccccc23)nc1C#N	-6.9*	-1	0	24	i	13	56%*	i
CCOC(=O)c1cnc2cc(-c3ccc(Cl)cc3)nn2c1N	i	nt	-9	23	i	-18	nt	nt
CCN(CC)CCCn1c2c(c(SCC(=O)N3CCc4ccccc43)nc1=O)CCC2	-8*	1	-4	14	i	6	42%*	i
C=CCNC(=O)/C(=C\c1ccc([N+](=O)[O-])cc1)NC(C)=O	-7.6*	nt	nt	11	i	4	i	i
Cc1cccc(C(C(=O)NC2CCCCC2)N(C(=O)c2csnn2)C2CC2)c1 (stereo not drawn)	i	0	-5	-8	i	-6	nt	nt
CC(=O)/C(=N/Nc1ccccc1)Sc1nnc(C(O)c2ccccc2)n1-c1ccccc1 (stereo not drawn)	-5*	0	0	19	i	-1	i	i
O=C(O)CCNC1C=CS(=O)(=O)C1 (stereo not drawn)	-6.2*	0	-4	23	i	-14	i	i
CCc1cc(-c2nc(N)ncc2-c2csc(C)n2)c(O)cc1OC	-7.8*	-1	1	-10	i	5	i	i
COc1ccc(C2C3=C(CC(C)(C)CC3=O)Nc3n[nH]c(C)c32)cc1 (stereo not drawn)	-7.6*	0	-18	7	i	7	i	i
COc1cccc(NC(=O)CCNS(=O)(=O)c2ccc3c(c2)CC(C)N3C(=O)C2CC2)c1 (stereo not drawn)	-5.2*	0	3	4	i	6	i	i
CC1=NN(C(=O)c2ccc(Cn3nc(C)c(Br)c3C)cc2)C(O)(C(F)(F)F)C1 (stereo not drawn)	-8.1*	0	-2	18	i	12	26%*	i
O=S(=O)(c1ccccc1)N1CCN(c2ccnc3cc(Cl)ccc23)CC1	i	-1	-12	10	i	14	nt	nt
CNC(=O)COC(=O)c1c2c(nc3ccccc13)CCC2	i	0	1	36	i	25	nt	nt
Cc1ccccc1NC(=O)c1cccc(S(=O)(=O)Oc2ccc([N+](=O)[O-])cc2)c1	-5.7*	0	3	14	i	11	i	i
COc1ccc(C(CC(=O)O)N2C(=O)CCC2=O)cc1 (stereo not drawn)	i	0	0	20	i	9	nt	nt
CCOc1ccc(/C=N/n2c(C3CCCCC3)n[nH]c2=S)cc1	i	-3	-2	7	i	1	nt	nt
SMILES	CHT block	HIF act	Platelet DG rel	AI-2 QS mod	CHT PAM	VLA-4 inh	CHT block conf	HEK293 CHT ctr
N/C(=N\O)c1ccc(N2CCN(c3ncccc3C(F)(F)F)CC2)nc1	-5.7*	5	29	7	i	3	45%*	i
COCc1nnc(NC(=O)C2CC(=O)N(CCc3ccc(F)cc3)C2)s1 (stereo not drawn)	i	0	-4	17	i	-12	nt	nt
CCCN(C(=O)c1cn(CC)c2nc(C)ccc2c1=O)c1c(N)n(Cc2ccccc2)c(=O)[nH]c1=O	-5.3*	-1	11	13	i	-5	33%*	i
CCOC(=O)C1(CCCc2ccccc2)CCN(C(=O)CCCn2cncn2)CC1	-5*	1	6	18	i	16	i	i
Cc1ccc(N2CC(C(=O)Nc3ccc(S(=O)(=O)Nc4nccc(C)n4)cc3)CC2=O)cc1 (stereo not drawn)	i	0	-6	0	i	10	nt	nt
Cc1ccc(S(=O)(=O)NCC2CCC(C(=O)NC3CCCCC3)CC2)cc1 (stereo not drawn)	i	1	9	50	i	5	nt	nt
Cc1nnc(SCC(=O)NNC(=O)c2ccccc2)n1Cc1ccccc1	nt	nt	nt	nt	nt	4	nt	nt
CCOC(=O)c1cc2sccc2n1CC(=O)Nc1ccc(OC)c(OC)c1	i	0	0	31	i	3	nt	nt
COc1cccc(N2CCN(S(=O)(=O)c3ccc4c(c3)CC(C)N4C(=O)C3CC3)CC2)c1 (stereo not drawn)	i	0	-37	12	i	-6	nt	nt
CC(=O)/C=C/c1ccc2ccccc2n1	-5.3*	1	5	-8	i	17	i	i
CCN(Cc1ccncc1)C(=O)c1cc(COc2c(C)cccc2C)on1	-5.5*	1	4	6	i	10	53%*	i
CC1CCCN(C(=O)c2cc(-c3cccs3)nc3ccccc23)C1 (stereo not drawn)	nt	nt	nt	nt	nt	15	nt	nt
CC1CCN(C(=O)CCCOc2cc(=O)n(C)c3ccccc23)CC1	-5.9*	0	-3	16	i	-2	69%*	i
O=C(CCC(=O)c1ccccc1)NC1CCCN(Cc2ccccc2F)C1 (stereo not drawn)	i	1	7	9	i	10	nt	nt
COc1ccc(C(=O)NC2CC2)cc1OC1CCN(Cc2ccccc2)CC1	i	0	-16	5	i	0	nt	nt
O=C(CSc1ccc(-c2nc3ccccc3[nH]2)cn1)Nc1ccc(S(=O)(=O)NC2CC2)cc1	-5.7*	1	13	30	i	6	i	i

Bioassay records: PubChem, several laboratories
